Test [1] concerns Plasmodium falciparum Sir2 (PF13_0152, Sir2A). Briefly: pfSir2 binders on small-molecule microarrays, primary screen, biochemical, small-molecule microarray, 635 nm fluorescence (AID 1098).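 Further: score merges spot fluorescence intensity with its signal-to-noise ratio.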 As to conditions: small-molecule microarray binding, fluorescence 635 nm; higher = more signal.
Test [2] can be described thus: small-molecule microarray binders of probe aDKK1, primary screen, biochemical, biotinylated probe, 635/667 nm fluorescence (AID 1099).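 Further: score merges 667nm spot fluorescence with signal to noise across triplicate slides.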 Conditions: higher = more signal.
Test [3] can be described thus: small-molecule microarray binders of probe aCHRDL2, primary screen, biochemical, biotinylated probe, 635/667 nm fluorescence (AID 1100). As to conditions: higher = more signal.
The nature of test [4]: splicing luciferase reporter signal modulators, primary screen, spliceosome inhibition project, cell-based, HEK293, splice +/- reporter (AID 1101).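 Further: HEK293 cells carrying a splicing-competent luciferase reporter gene; test concentration not given here.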 Conditions: luminescence, 24 h, higher = more signal, called active from +8 up or from −8 down.
Test [5] concerns the target Fibroblast growth factor 10 (Homo sapiens) (UniProt O15520). Briefly: FGF10 binders on small-molecule microarrays, primary screen, biochemical, small-molecule microarray, 635 nm fluorescence (AID 1102). Conditions: FGF10 binding, fluorescence 635 nm, higher = more signal.
For test [6], the system named is glycogen synthase kinase-3 (GSK3A per assay name; protocol says GSK3B). Nature of the test: GSK3 binders on small-molecule microarrays, primary screen, biochemical, small-molecule microarray, 635 nm fluorescence, GSK3A (AID 1103). Further: the record names both GSK3A and GSK3B. Conditions: small-molecule microarray binding, fluorescence 635 nm; higher = more signal.
Test [7] has as its target Epidermal growth factor receptor (Homo sapiens) (UniProt P00533). Nature of the test: EGFR binders on small-molecule microarrays, primary screen, biochemical, small-molecule microarray, 635 nm fluorescence (AID 1104).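 Further: score merges 667 nm emission intensity with spot signal to noise over triplicate slides.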 Conditions: EGFR binding, higher = more signal.
The target in test [8] is Follistatin-related protein 3 (Homo sapiens) (UniProt O95633). Nature of the test: FSTL3 binders on small-molecule microarrays, primary screen, biochemical, small-molecule microarray, 635 nm fluorescence (AID 1105).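 Further: score merges emission near 667 nm and signal to noise per printed spot across three slides.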 Conditions: FSTL3 binding, higher = more signal.
Chain of Follistatin-related protein 3 (Homo sapiens) (O95633 whole entry, looked up): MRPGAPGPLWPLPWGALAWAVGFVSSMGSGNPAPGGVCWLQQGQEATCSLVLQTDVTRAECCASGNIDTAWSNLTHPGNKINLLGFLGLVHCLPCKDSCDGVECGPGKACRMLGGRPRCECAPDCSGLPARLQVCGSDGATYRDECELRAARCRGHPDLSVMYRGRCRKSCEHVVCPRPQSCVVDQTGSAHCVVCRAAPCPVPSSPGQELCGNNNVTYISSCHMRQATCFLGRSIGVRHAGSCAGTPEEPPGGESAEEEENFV
The target in test [9] is Dickkopf-related protein 1 (Homo sapiens) (UniProt O94907). Nature of the test: DKK1 binders on small-molecule microarrays, primary screen, biochemical, small-molecule microarray, 635 nm fluorescence scan (AID 1106).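 Further: score merges emission near 667 nm with signal to noise over three replicate slides.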 Conditions: DKK1 binding, higher = more signal.
Chain of Dickkopf-related protein 1 (Homo sapiens) (O94907 whole entry, looked up): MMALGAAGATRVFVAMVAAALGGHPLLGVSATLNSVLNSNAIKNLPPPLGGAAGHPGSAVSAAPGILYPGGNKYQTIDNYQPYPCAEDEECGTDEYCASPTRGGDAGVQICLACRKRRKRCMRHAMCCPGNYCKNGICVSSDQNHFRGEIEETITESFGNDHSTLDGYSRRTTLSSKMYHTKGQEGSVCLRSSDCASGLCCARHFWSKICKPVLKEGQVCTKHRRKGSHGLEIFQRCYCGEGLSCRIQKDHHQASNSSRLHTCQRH
Test [10] has as its system Inhibin beta A chain (activin A). Nature of the test: INHBA (activin A) binders on microarrays, primary screen, biochemical, small-molecule microarray, 635 nm fluorescence scan (AID 1107).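 Further: mouse activin A protein probed at 4.33 µg/mL on printed slides; score merges bound-protein fluorescence near 667 nm with spot signal-to-noise.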 Conditions: small-molecule microarray binding, higher = more signal.
The test system of test [11] is Human papillomavirus type 1a protein E7 (residues 44-93). Nature of the test: HPV1a E7 fragment binders on microarrays, primary screen, biochemical, small-molecule microarray, residues 44-93, 635 nm fluorescence (AID 1108).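 Further: E7 fragment applied at 1 µg/mL in TBST for 1 h at 4 C; score combines spot fluorescence with its signal to noise ratio.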 As to conditions: small-molecule microarray binding, fluorescence 635 nm; higher = more signal.
The nature of test [12]: modulators of HCV replicon luciferase signal, primary screen, HCV replication inhibitor project, Huh7 cells, luciferase reporter (AID 1109).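 Further: huh7 hepatoma cells harbouring a luciferase neomycin HCV replicon reporter; luciferase luminescence as measure of HCV replicon replication; test concentration not given here.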 As to conditions: 48 h, higher = more signal. (Replicon systems follow genome replication, usually without infectious particles.)
Test [13] deals with Left-right determination factor 2 (Homo sapiens) (UniProt O00292). Briefly: LEFTY2 binders on small-molecule microarrays, primary screen, biochemical, small-molecule microarray, 635 nm fluorescence scan (AID 1110). Conditions: LEFTY2 binding, higher = more signal.
Chain of Left-right determination factor 2 (Homo sapiens) (O00292 whole entry, looked up): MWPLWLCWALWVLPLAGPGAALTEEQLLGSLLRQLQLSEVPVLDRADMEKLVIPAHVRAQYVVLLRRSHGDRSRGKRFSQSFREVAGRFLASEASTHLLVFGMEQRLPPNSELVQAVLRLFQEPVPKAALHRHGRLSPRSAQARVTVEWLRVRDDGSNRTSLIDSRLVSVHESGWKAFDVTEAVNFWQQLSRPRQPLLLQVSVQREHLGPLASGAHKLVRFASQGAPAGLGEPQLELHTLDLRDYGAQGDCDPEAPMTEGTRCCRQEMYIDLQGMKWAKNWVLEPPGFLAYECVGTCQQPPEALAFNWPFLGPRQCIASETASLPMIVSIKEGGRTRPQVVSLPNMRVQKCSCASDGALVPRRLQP
The target in test [14] is Calmodulin-1 (Homo sapiens) (UniProt P0DP23). Nature of the test: CALM1 binders on microarrays, EGTA buffer, profiling panel, biochemical, small-molecule microarray, Cy5-labelled CALM1 (AID 1111).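 Further: labelled calmodulin applied in Tris saline Tween buffer holding calcium plus EGTA and DTT.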 As to conditions: Cy5-CALM1 binding fluorescence, higher = more signal.
The target is the same in test [15]. Briefly: calcium-bound CALM1 binders on microarrays, profiling panel, artefact control for SMM control-protein annotation, biochemical, small-molecule microarray, Cy5-labelled CALM1, plus calcium (AID 1112).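 Further: score merges spot fluorescence with signal to noise from triplicate slides.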 Conditions: Cy5-CALM1 binding fluorescence, higher = more signal.
A short description of test [16]: small-molecule microarray binders of probe aWnt5a, primary screen, biochemical, biotinylated probe, 635/667 nm fluorescence (AID 1113).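 Further: score merges 667 nm fluorescence intensity with signal-to-noise per printed feature.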 As to conditions: higher = more signal.
Test [17] can be described thus: small-molecule microarray binders of probe aShh, primary screen, biochemical, biotinylated probe, 635/667 nm fluorescence (AID 1114).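 Further: probe is biotin-labelled aShh protein from a stem cell growth factor screen; measures binding of labelled protein to compounds printed on the slide; score merges feature fluorescence at 667 nm with signal-to-noise.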 Conditions: higher = more signal.
Test [18] in a line: small-molecule microarray binders of probe aNog, primary screen, biochemical, biotinylated probe, 635/667 nm fluorescence (AID 1115).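 Further: probe is biotinylated aNog protein used at 0.15 µg/mL for 1 h at 4 C; z-score combines 667 nm fluorescence of each spot with its signal to noise.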 Conditions: higher = more signal.
Test [19] deals with Torsin-1A-interacting protein 1 (Homo sapiens) (UniProt Q5JTV8). Briefly: LAP1 binders from COS7 cell lysate, primary screen, small-molecule microarray, 635/667 nm fluorescence (AID 1116). Conditions: COS7-hLAP1 lysate binding, 635 nm fluorescence, higher = more signal.
Chain of Torsin-1A-interacting protein 1 (Homo sapiens) (Q5JTV8 whole entry, looked up): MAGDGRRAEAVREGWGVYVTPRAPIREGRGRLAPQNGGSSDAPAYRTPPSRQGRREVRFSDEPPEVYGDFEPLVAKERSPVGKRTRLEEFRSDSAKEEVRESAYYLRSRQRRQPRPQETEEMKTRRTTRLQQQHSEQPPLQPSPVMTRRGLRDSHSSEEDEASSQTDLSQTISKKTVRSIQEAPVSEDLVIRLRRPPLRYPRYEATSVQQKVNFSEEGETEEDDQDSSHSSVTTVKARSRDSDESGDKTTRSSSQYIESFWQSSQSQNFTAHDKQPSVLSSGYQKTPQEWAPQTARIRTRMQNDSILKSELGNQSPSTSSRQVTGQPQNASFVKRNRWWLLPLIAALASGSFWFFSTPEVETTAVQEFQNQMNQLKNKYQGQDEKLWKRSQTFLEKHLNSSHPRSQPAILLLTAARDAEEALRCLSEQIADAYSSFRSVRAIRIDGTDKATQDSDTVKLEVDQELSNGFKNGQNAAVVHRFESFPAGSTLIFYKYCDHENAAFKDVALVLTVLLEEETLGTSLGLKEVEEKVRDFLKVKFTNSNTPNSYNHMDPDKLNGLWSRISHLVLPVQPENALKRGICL
Test [20] has as its target Alpha-bungarotoxin (Bungarus multicinctus) (UniProt P60615). Nature of the test: alpha-bungarotoxin binders on microarray, profiling panel, artefact control for SMM control protein annotation, biochemical, small-molecule microarray, Alexa647 label, 635/667 nm fluorescence (AID 1117). As to conditions: alpha-BTX-A647 binding fluorescence, higher = more signal.

Calls of active or inactive are those of the source.

Chain of Fibroblast growth factor 10 (Homo sapiens) (O15520 whole entry, looked up): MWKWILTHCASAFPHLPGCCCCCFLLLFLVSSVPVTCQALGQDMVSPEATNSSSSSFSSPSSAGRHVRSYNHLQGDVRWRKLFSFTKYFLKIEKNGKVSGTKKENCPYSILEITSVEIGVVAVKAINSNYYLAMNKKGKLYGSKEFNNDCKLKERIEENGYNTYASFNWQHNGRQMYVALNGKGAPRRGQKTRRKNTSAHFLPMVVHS
Chain of Alpha-bungarotoxin (Bungarus multicinctus) (P60615 whole entry, looked up): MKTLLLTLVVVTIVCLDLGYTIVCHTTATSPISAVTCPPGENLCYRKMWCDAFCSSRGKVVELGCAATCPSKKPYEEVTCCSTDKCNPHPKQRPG
Chain of Epidermal growth factor receptor (Homo sapiens) (P00533 whole entry, looked up): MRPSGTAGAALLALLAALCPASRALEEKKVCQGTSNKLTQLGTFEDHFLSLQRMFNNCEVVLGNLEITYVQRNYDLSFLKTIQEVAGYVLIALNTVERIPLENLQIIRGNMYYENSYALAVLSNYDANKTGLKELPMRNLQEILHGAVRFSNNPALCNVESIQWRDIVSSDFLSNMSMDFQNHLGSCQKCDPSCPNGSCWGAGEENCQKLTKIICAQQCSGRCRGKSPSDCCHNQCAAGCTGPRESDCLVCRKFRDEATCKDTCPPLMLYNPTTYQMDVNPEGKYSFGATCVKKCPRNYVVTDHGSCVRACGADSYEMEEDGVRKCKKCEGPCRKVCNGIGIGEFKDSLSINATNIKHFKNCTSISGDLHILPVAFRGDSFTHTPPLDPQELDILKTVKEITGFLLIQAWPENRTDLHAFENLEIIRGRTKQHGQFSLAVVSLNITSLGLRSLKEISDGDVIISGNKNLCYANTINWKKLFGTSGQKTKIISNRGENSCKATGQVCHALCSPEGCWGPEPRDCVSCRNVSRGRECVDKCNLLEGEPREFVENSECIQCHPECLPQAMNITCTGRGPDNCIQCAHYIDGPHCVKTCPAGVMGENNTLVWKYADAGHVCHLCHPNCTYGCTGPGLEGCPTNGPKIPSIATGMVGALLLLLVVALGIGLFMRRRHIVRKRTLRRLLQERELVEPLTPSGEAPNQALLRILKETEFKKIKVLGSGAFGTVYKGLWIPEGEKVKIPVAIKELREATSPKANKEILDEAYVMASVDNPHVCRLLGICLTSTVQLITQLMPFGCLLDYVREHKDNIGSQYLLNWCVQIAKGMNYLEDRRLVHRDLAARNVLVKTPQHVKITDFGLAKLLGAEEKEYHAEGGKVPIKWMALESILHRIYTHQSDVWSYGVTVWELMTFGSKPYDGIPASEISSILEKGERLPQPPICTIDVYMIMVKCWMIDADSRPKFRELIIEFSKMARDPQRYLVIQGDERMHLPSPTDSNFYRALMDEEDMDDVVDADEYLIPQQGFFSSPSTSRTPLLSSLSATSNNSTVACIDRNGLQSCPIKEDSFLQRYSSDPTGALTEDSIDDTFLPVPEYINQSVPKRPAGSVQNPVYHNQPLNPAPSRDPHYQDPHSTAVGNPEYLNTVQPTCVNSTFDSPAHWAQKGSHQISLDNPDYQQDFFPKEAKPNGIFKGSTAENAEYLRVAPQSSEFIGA

Turning to `[N-]=[N+]=Nc1ccccc1C[C@]1(C(=O)NCCN2CCOCC2)N=C(c2ccc(OCCCO)cc2)O[C@H]1c1ccccc1`, the composite z-score is 1.09 in [1]; 0.641 in test [2]; 0.273 in [3]; 0.484 in [5]; 1.31 in [6]; -0.117 in test [7]. The composite z-score in test [8] was -0.391; in test [9] it was -0.019; in test [10], -0.16; in test [11] it was 1.03; in [13], -0.0447; in test [14] it was 0.169. The composite z-score in [15] is 0.129; in test [16] it was -0.103; in test [17], 0.123; in test [18], -0.465; in test [19] it was 1.44; in [20] it was 0.968. Moreover, the z-score in test [4] was 0.183 (inactive); in [12], -1.99.
For `C=C(C(=O)CC[C@H](OC(C)=O)c1ccc(OCCO)cc1)C(C)C`, the composite z-score is -0.478 in [1]; -0.267 in test [2]; -0.906 in test [3]; 1.37 in test [5]; -0.479 in [6]; 0.982 in [7]. Besides, the composite z-score in test [8] was 0.876; in [9], 2.01; in [10], -0.0025; in test [11], -0.268; in [13], 1.03; in test [14], -0.189. Besides, the composite z-score was -1.39 in test [15]; -0.1 in [16]; -0.0157 in [17]; -0.0965 in [18]; 0.949 in test [19]; 1.05 in [20]. Also, the z-score in test [4] is -3.58 (inactive); in [12], -4.11.
Consider `C=C[C@H](C)[C@@H](O)c1ccc(O)c2ccccc12`, for which the composite z-score was 1.43 in test [1]; -0.302 in test [2]; -0.0488 in [3]; -0.152 in test [5]; -0.61 in test [6]; -0.775 in test [7]. Further, the composite z-score in [8] was -0.189; in test [9] it was 0.0078; in test [10] it was 1.28; in [11], -0.899; in test [13], -0.187; in [14], -1.15. Besides, the composite z-score is -0.975 in test [15]; -0.175 in [16]; -0.221 in test [17]; -0.689 in test [18]; -0.438 in [19]; 0.465 in test [20]. For the same compound, the z-score in test [4] is -0.0352 (inactive); in test [12] it was -2.
On to `CC(C)CNC(=O)[C@@]1(c2ccc([N+](=O)[O-])cc2)CC(=O)N(CC23CC4CC(CC(C4)C2)C3)[C@@H]1c1ccc(CO)cc1I`, for which the composite z-score amounted to 1.13 in [1]; 0.109 in test [2]; 0.0793 in test [3]; 1.04 in test [5]; 1.3 in test [6]; 0.578 in test [7]. Further, the composite z-score in [8] was 1.08; in test [9], 0.808; in test [10] it was 0.383; in [11], 1.39; in test [13] it was 0.539; in [14], 0.404. For the same compound, the composite z-score is -0.111 in test [15]; -0.0587 in test [16]; -0.0685 in test [17]; -0.289 in [18]; 0.798 in test [19]; 0.504 in [20]. Besides, the results for the z-score in test [4] and in test [12] were -0.125 (inactive) and -3.18, respectively.
Turning to `CCOC(=O)C1=CC[C@@H](c2ccccc2Cl)N(S(=O)(=O)c2ccc(C)cc2)C1`, the composite z-score is 1.17 in [1]; 0.342 in [2]; 0.928 in test [3]; 0.403 in test [5]; 0.196 in test [6]; -0.138 in test [7]. Moreover, the composite z-score is 0.0633 in test [8]; -0.794 in [9]; 0.304 in test [10]; 0.948 in test [11]; -0.462 in [13]; 1.52 in [14]. Moreover, the composite z-score was 0.784 in test [15]; -0.117 in test [16]; -0.167 in test [17]; 1.25 in test [18]; 1.56 in [19]; 0.407 in [20]. Moreover, the z-score is -1.97 (inactive) in test [4] and -2.7 in test [12].
Turning to `CC1CC/C=C\[C@H]2OC34C=CCN(Cc5ccccc5)C(=O)[C@H]3N(CCCCCO)C(=O)[C@@H]4C2C(=O)O1` (stereo not given in full), the composite z-score in test [1] was -0.0545; in test [2], -0.425; in test [3] it was 0.144; in [5] it was -0.423; in [6], -1.42; in [7] it was -0.713. The composite z-score is -1.19 in [8]; -0.892 in test [9]; -0.0407 in [10]; -0.853 in [11]; -0.918 in test [13]; -0.457 in test [14]. The composite z-score in test [15] was 0.163; in test [16], -0.0981; in test [17], -0.345; in test [18], -0.0704; in test [19], 1.04; in test [20], 1.39. Besides, the z-score in test [4] was 0.537 (inactive); in test [12] it was 0.28.

The values above are taken from PubChem BioAssay.
